# HT1080 IDH1KD tx: qHTS for induction of synthetic lethality in tumor cells producing 2HG: qHTS for the HT-1080-IDH1KD cell line. HT-1080 IDH1 knockdown viability, ATP luminescence, 48 h. Potency, µM (doses to about 46.1 µM), without a hit: at the highest dose activity, negative = toxicity, hits mostly cytotoxic. 360,000 compounds, 2% hits. AID 686971, 2013;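 also: 0% = DMSO wells and -100% = cell-free medium wells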
#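 Assay cells: HT-1080 with IDH1 knockdown, 750 per well, RPMI/5% FBS. Exposure: 48 h at 37 °C following 2 h pre-incubation. Read: CellTiter-Glo luminescence; fitted concentration-response, curve class assigned.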
# KB-V1 cytotox: qHTS assay for MDR1-selective chemotherapeutics: Primary screen using the drug-selected MDR subline cells KB-V1; 400,000 compounds, 3.4% hits; AID 1347076, 2019; KB-V1 MDR cells viability, CellTiter-Glo, 72 h; Potency, µM (series often up to 46.1 µM), hits mostly cytotoxic; also: % is scaled to controls: 0 for no effect and ±100 for the full control effect; nearly all actives have a fitted effect of over 60% in size
#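 Potencies derive from concentration-effect curves fitted to normalized luminescence (CellTiter-Glo) of KB-V1 cells treated for 72 h at 37 degrees C in phenol-red-free DMEM containing 10% FBS.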
# HT1080NT lethal: qHTS for induction of synthetic lethality in tumor cells producing 2HG: qHTS for the HT-1080-NT fibrosarcoma cell line; HT-1080-NT fibrosarcoma viability, CellTiter-Glo ATP luminescence, 48 h; Potency, µM (highest dose often 46.1 µM), for inactives: at the highest dose activity, negative = less viability, actives largely listed as cytotoxic; 360,000 compounds, 1.6% hits;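 also: NT is the 2HG producing partner of a matched IDH1 knockdown line; 0% = DMSO-treated cells and -100% = media-only wells without cells; nearly all actives have a fitted effect of over 55% in size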
#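 A 48-hour cytotoxicity screen used HT-1080-NT cells plated 2 hours before compound delivery. ATP-based CellTiter-Glo luminescence measured viability, normalized to DMSO and no-cell controls.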
# SW480 rereplic: A quantitative high throughput screen for small molecules that induce DNA re-replication in SW480 colon adenocarcinoma cells | SW480 DNA re-replication, Hoechst DNA content imaging, 48 h | Potency, µM (highest dose often 46.1 µM), inactives show top-dose re-replication activation, usual class: activators | 340,000 compounds, 1.8% hits; also: % of control where 0% means no effect; nearly all actives have a fitted effect of over 55% in size
#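 Treated cells incubate 48 hr (37 C, 5% CO2), are stained 40 min with Hoechst, and nuclear fluorescence is enumerated; a rise in nuclei with high DNA signal marks re-replication.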
# MCF10A rerep: A quantitative high throughput screen for small molecules that induce DNA re-replication in MCF 10a normal breast cells; Potency, µM (series often up to 46.1 µM), inactives show at the top dose activity, positive = re-replication, most hits filed as activators; 350,000 compounds, 2.9% hits; MCF 10A DNA re-replication, Hoechst nuclear intensity, 48 h; also: % of control where 0% means no effect; nearly all actives have a fitted effect of over 50% in size
# KB-3-1 tox: qHTS assay for MDR1-selective chemotherapeutics: Primary screen using the parental adenocarcinoma cell KB-3-1; KB-3-1 viability, CellTiter-Glo ATP luminescence, 72 h; Potency, µM (highest dose often 46.1 µM), hits mostly cytotoxic; 400,000 compounds, 1.4% hits; also: % is scaled to controls: 0 for no effect and ±100 for the full control effect; nearly all actives have a fitted effect of over 60% in size
#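 Luminescent ATP read-out (CellTiter-Glo) measures survival of drug-naive KB-3-1 cells after 72 h compound exposure at 37 °C. Titration series was screened from lowest to highest concentration, with DMSO vehicle plates as background controls.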
# Starred values were filed as active, the others as inactive; i = inactive; u = inconclusive; x = no result given; ! = not confirmed by another sample; [ ] = dose if it differs, or a comment. A selection: hits, their analogues and other compounds. The true share with any hit is near 7.9%. Calls follow the shape of the dose curve; as a rule, active = well fitted curve in the direction sought with a large enough effect; inconclusive = small, poorly fitted or top-dose-only effect, or another doubt; inactive = no such curve, though single readings can be large; an effect the other way counts as inactive or inconclusive. Potency is read from the fitted curve at half-maximal effect.
SMILES,HT1080 IDH1KD tx,KB-V1 cytotox,HT1080NT lethal,SW480 rereplic,MCF10A rerep,KB-3-1 tox
O=C(NC12CC3CC(CC(C3)C1)C2)N1CCN(C2CCCCC2)CC1,-7%,i,3%,-1%,2.1µM*,i
CCNc1nc(C23CC4CC(CC(C4)C2)C3)cs1,-23%,i,-15%,u,23µM*,i
O=C1[C@H]2[C@@H](c3ccc(C(F)(F)F)cc3)N[C@]3(CCCN(Cc4ccc(F)cc4)C3=O)[C@H]2C(=O)N1Cc1ccccc1,-5%,u,-4%,x,x,i
Cc1cc(C)c2nc(N3CCCC(C(=O)N4CCN(c5ncccn5)CC4)C3)sc2c1 (stereo not given),4%,10µM*,3%,14%,15µM*,u
Cc1csc2nc(O)c(C(=O)NCCCN3CCCC3=O)c(=O)n12,0%,18µM*,16%,-114%,-2%,i
COc1ccc(OC)c(C2=NNC(=NCc3ccc4c(c3)OCO4)SC2)c1,-26%,i,-4%,-14%,-1%,i
CSc1ccc(C2c3c(-c4ccccc4O)n[nH]c3C(=O)N2Cc2ccncc2)cc1 (stereo not given),x,i,x,x,x,13µM*
Cc1ccccc1NC(=O)c1ccc(C)c(S(=O)(=O)NCc2cccnc2)c1,-2%,x,0%,0%,3%,x
Cc1ccc(S(=O)(=O)N2CCC3(CC2)OCCN3S(=O)(=O)c2cccs2)cc1,-19%,i,u,u,u,i
COCCn1c(SCc2cccc([N+](=O)[O-])c2)nc2ccccc2c1=O,u,12µM*,-27%,-7%,9%,i
Oc1c(N=Nc2ccccn2)ccc2ccccc12,2.3µM*,u,u,u,13µM*,1.2µM*
O=C(CCN1CCN(c2ccccc2)CC1)N/N=C/c1ccccc1OC(F)F,u,i,-21%,3.3µM*,10%,i
O=C(N/N=C/c1ccccn1)c1cc(-c2cccc3ccccc23)n[nH]1,-24%,i,-29%,27%,u,i
CCOC(=O)CC(=O)CSc1nc(CC)c(C)cc1C#N,7%,i,12%,23µM*,0%,i
CC1CCc2c(sc(NC(=O)CSc3ncn[nH]3)c2C#N)C1 (stereo not given),u,i,-26%,5%,18µM*,u
c1ccc(-c2ccc(-c3nc(-c4ccccn4)no3)cc2)cc1,13µM*,8.2µM*,10µM*,1%,-1%,13µM*
C=CCn1c(COc2cccc(C)c2C)nnc1SCC(=O)N1CCN(c2ccccc2)CC1,-33%,i,-25%,u,u,u
CNC(=O)C(NC(=O)CNC(=O)c1ccc(Cl)cc1)C(C)(C)C (stereo not given),6%,i,7%,u,1%[9.22 µM],i
CCOC(=O)CSc1nc2ccccc2n1CC(=O)N1CCN(c2ccccc2)CC1,-11%,7.3µM*,7%,-2%,-4%,i
Cc1ccc(CNC(=O)c2ccc(N3CCC4(CC3)CC(c3ccccc3)=NO4)c(NC(=O)c3ccco3)c2)cc1,5%,i,-1%,-1%,4%,i
CC(OC(=O)CCC(=O)c1cccs1)C(=O)Nc1ccc(Cl)cn1 (stereo not given),12%,i,-2%,-5%,-4%,i
CCOc1ccc(NC(=O)c2c(C)nn(-c3ccc(F)cc3)c2-n2cccc2)cc1,x,i,x,x,x,i
CCn1c2ccccc2c2nc3cc(C(=O)O)ccc3nc21,u,u,u,-20%,u,i
Cc1cccc(N/C(N)=N/c2nc(CSc3ccc(Cl)cc3)cc(=O)[nH]2)c1,-3%,i,0%,u,3.7µM*,i
Cc1nc2nncn2c(NCc2ccc(Cl)cc2)c1C,x,i,x,x,x,2.6µM*
SMILES,HT1080 IDH1KD tx,KB-V1 cytotox,HT1080NT lethal,SW480 rereplic,MCF10A rerep,KB-3-1 tox
Cc1cc2c3c([nH]c2cc1S(=O)(=O)N1CCC2(CC1)OCCO2)CC(C)(C)CC3=O,-5%,i,-28%,u,23µM*,i
O=C1Nc2ccccc2C12OCC1(CO2)COC2(OC1)C(=O)Nc1ccccc12 (stereo not given),-23%,i,-24%,5%,-10%,i
COc1ccc(/C=C2/CC/C(=C\c3ccc(OC)c(OC)c3OC)C2=O)c(OC)c1OC,-4%,2.1µM*,6%,u,9%,i
Cc1cc(C(=O)NNC(=O)CCN2CCN(c3ccccc3)CC2)c2ccccc2n1,2%,i,-2%,-2%,-2%,u
O=C(Nc1ccc(SC(F)F)cc1)c1ccc(F)cc1,-3%,i,-9%,u,0.82µM*,i
O=c1c2cc(C(F)(F)F)ccc2sn1-c1ccccc1,-5%,21µM*,-16%,x,x,u
CC(C)c1nc2sc3c(=O)[nH]cnc3c2c2c1CCC2,20%,i,-13%,-5%,2%,i
CCOC(=S)SCc1cn2ccc(C)cc2n1,10%,i,9%,4%,16µM*,i
CCOc1ccccc1OCCCC(=O)NNC(=O)c1nn(C)c(=O)c2ccccc12,9%,23µM*,-8%,-7%,2%,i
Cc1ccc(S(=O)(=O)NNc2nc3ccccc3nc2C(F)(F)F)cc1,-12%,u,-15%,u,u,i
N#CCC(=O)N/N=C/c1cn(Cc2cccc3ccccc23)c2ccccc12,10µM*,i,u,15µM*,5.2µM*,u
COc1cc(C(=O)NC2CCCc3c2cnn3-c2ccccc2F)cc(OC)c1OC (stereo not given),-25%,u,-21%,-10%,8%,u
C(=C\c1ccccc1)/CN1CCN(C(c2nnnn2Cc2ccccc2)C2CC2)CC1 (stereo not given),u,u,18µM*,x,x,i
Cc1ccc(SCc2ccc(C(=O)Nc3cccnc3)cc2)cc1,7%,i,-1%,-3%,11%,i
OC(CNCc1ccccc1)COCc1ccc(Cl)cc1 (stereo not given),-16%,i,-27%,29%,-41%,i
